Data from the supplement of paper PMC6555819.

How the values were obtained:
Assay in all cases: PBM binding z-score (relative to random genomic background probes); higher = stronger binding; sequences stand for … in GC…GCGATTGACAGCGTAGAATGAAGG
[1] = tested on: FXR:RXRa (NR concentration 270 nM, RXRa partner concentration 90 nM)
Procedure, shortened: (§1)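 Binding buffer was PBS pH 7.4 with 2% milk, 0.02% Triton X-100, 1 mM DTT, 0.2 mg/mL BSA and 0.4 mg/ml salmon testes DNA. In it, ligand-free nuclear receptor dimers were incubated 1 h on custom Agilent 4×180K protein-binding microarrays carrying double-stranded probes. Antibodies against each partner (one per run) detected binding, and z-scores were calculated against random background probes after regression normalization of scanned fluorescence.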

[2] = tested on: LXRa:RXRa (NR concentration 270 nM, RXRa partner concentration 90 nM)
Procedure, shortened: as §1

[3] = tested on: LXRa homodimer (NR concentration 270 nM)
Procedure, shortened: as §1

[4] = tested on: LXRb:RXRa (NR concentration 270 nM, RXRa partner concentration 90 nM)
Procedure, shortened: as §1

[5] = tested on: LXRb homodimer (NR concentration 270 nM)
Procedure, shortened: as §1

[6] = tested on: PPARa:RXRa (NR concentration 270 nM, RXRa partner concentration 90 nM)
Procedure, shortened: as §1

[7] = tested on: PPARg:RXRa (NR concentration 180 nM, RXRa partner concentration 90 nM)
Procedure, shortened: as §1

[8] = tested on: PPARg:RXRa 270nM:90nM, anti-RXR (NR concentration 270 nM, RXRa partner concentration 90 nM)
Procedure, shortened: as §1

[9] = tested on: PPARg:RXRa 30nM:10nM, anti-RXR (NR concentration 30 nM, RXRa partner concentration 10 nM)
Procedure, shortened: as §1

[10] = tested on: PPARg:RXRa 90nM:30nM, anti-RXR (NR concentration 90 nM, RXRa partner concentration 30 nM)
Procedure, shortened: as §1

[11] = tested on: PPARg:RXRa DBDmut IVT, anti-RXR (DBD mutation: RXRa K156A/R161A, NR concentration 270 nM, RXRa partner concentration 90 nM)
Procedure, shortened: as §1

[12] = tested on: PPARg:RXRa IVT, anti-PPARg (NR concentration 270 nM, RXRa partner concentration 90 nM)
Procedure, shortened: as §1

[13] = tested on: PPARg DBDmut:RXRa IVT, anti-PPARg (DBD mutation: PPARg1 K132A/R137A, NR concentration 270 nM, RXRa partner concentration 90 nM)
Procedure, shortened: as §1

[14] = tested on: PPARg DBDmut IVT, anti-PPARg (DBD mutation: PPARg1 K132A/R137A, NR concentration 270 nM)
Procedure, shortened: as §1

[15] = tested on: PPARg homodimer (NR concentration 180 nM)
Procedure, shortened: as §1

[16] = tested on: PXR:RXRa (NR concentration 270 nM, RXRa partner concentration 90 nM)
Procedure, shortened: as §1

[17] = tested on: PXR homodimer (NR concentration 270 nM)
Procedure, shortened: as §1

[18] = tested on: RARa:RXR (NR concentration 270 nM, RXRa partner concentration 90 nM)
Procedure, shortened: as §1

[19] = tested on: RARa homodimer (NR concentration 270 nM)
Procedure, shortened: as §1

[20] = tested on: RARb:RXRa (NR concentration 270 nM, RXRa partner concentration 90 nM)
Procedure, shortened: as §1

| Sequence | PBM binding z-score [1] | PBM binding z-score [2] | PBM binding z-score [3] | PBM binding z-score [4] | PBM binding z-score [5] | PBM binding z-score [6] | PBM binding z-score [7] | PBM binding z-score [8] | PBM binding z-score [9] | PBM binding z-score [10] | PBM binding z-score [11] | PBM binding z-score [12] | PBM binding z-score [13] | PBM binding z-score [14] | PBM binding z-score [15] | PBM binding z-score [16] | PBM binding z-score [17] | PBM binding z-score [18] | PBM binding z-score [19] | PBM binding z-score [20] |
| --- | --- | --- | --- | --- | --- | --- | --- | --- | --- | --- | --- | --- | --- | --- | --- | --- | --- | --- | --- | --- |
| ACCTCTAGGTAAAAGTTCAGTGAATCCCGAGGAT | 0.332 | 0.842 | 0.847 | 0.401 | -0.0602 | 3.58 | 7.09 | 7.47 | 6.26 | 8.74 | 2.11 | 3.3 | 0.37 | 0.231 | 0.975 | 1.54 | 1.16 | 1.11 | 0.0645 | 2.08 |
| TTACCAAGGTGAAAGTTCGTTGATGCACGCCTTG | 1.93 | 1.83 | 0.114 | 1.35 | -0.561 | 4.14 | 6.03 | 6.53 | 4.84 | 6.63 | 1.85 | 4.23 | 0.268 | 0.287 | 0.78 | 2.73 | 1.54 | 2.73 | 0.264 | 2.24 |
| TGAATGAGGTTAAAGATCAGGGACCGTGGCGTCG | 2.75 | 2.5 | -0.345 | 1.45 | 0.253 | 4.71 | 5.75 | 6.16 | 5.21 | 6.9 | 1.93 | 3.65 | 0.741 | 0.491 | 1.52 | 1.94 | -0.23 | 2.91 | 0.149 | 1.96 |
| AGTCAAAGTTCATATAGGTAACGTAAGATATGCT | 6.32 | 5.7 | 5.15 | 3.66 | 2.13 | 4.62 | 6.76 | 6.08 | 3.4 | 5.1 | 0.943 | 3.97 | 1.58 | 0.96 | 2.46 | 4.96 | 5 | 3.57 | 1.52 | 4.69 |
| TCGAGTAGGTTACTAATGGGGCATTCAGCTTTCT | -0.458 | 2.4 | -0.454 | 1.24 | -0.917 | 0.717 | -0.149 | 0.701 | 0.939 | 0.928 | 3.02 | 2.39 | 0.0923 | -0.475 | -0.0554 | 0.00033 | -0.441 | 0.224 | -0.684 | 0.494 |
| CCTTACGCGTCACGAGGTTATAGCACGACGAGCG | 0.529 | 0.868 | 0.107 | 0.95 | 0.329 | 1.44 | 1.08 | 0.331 | -0.172 | -0.00609 | 0.147 | 0.154 | 0.124 | 0.548 | 1.05 | 1.03 | 0.532 | 1.15 | 0.761 | 0.811 |
| TCGAGTAGGTTAGTCGGGGCGTTCAGCCAACATA | -0.0524 | -0.272 | -0.481 | -0.0286 | -1.19 | 0.148 | -0.893 | 0.268 | 0.61 | 0.186 | 1.73 | 0.976 | -0.368 | -0.973 | -0.66 | -0.237 | -0.771 | -0.294 | -0.96 | 0.0731 |
| ACCCGGAGGACAAAGGTCAGAGCTACGCCAGTGA | 4 | 4.23 | 1.65 | 3.55 | 0.448 | 5.01 | 6.33 | 6.32 | 3.97 | 5.95 | 0.224 | 2.99 | -0.0126 | -0.296 | 2.98 | 4.14 | 0.302 | 5 | 0.962 | 4.51 |
| CATACAGAGTCAGCTAGGCCAGAGTAGGGACGGC | -0.451 | -0.383 | -0.608 | -0.891 | -0.106 | -0.478 | 0.472 | -0.324 | -0.369 | -0.479 | -0.267 | 0.0883 | 0.15 | 0.197 | -0.174 | -0.875 | -0.632 | -0.635 | -0.132 | 0.148 |
| AGTCAAAGTTCAGGACGAGGTGACGTAAAGCACG | 4.38 | 3.95 | 1.24 | 1.82 | 0.0614 | 3.67 | 4.83 | 5.11 | 2.14 | 4.25 | -0.365 | 2.55 | -0.0177 | -0.0513 | 2.73 | 3.51 | 1.23 | 3.58 | 0.938 | 4.46 |
| TTACCAAGGTGAAGGCCGTTGATCCCTCTGTAGA | 0.294 | 0.227 | -0.606 | 0.138 | -0.941 | 1.33 | 0.354 | 1.33 | 0.659 | 0.916 | 1.67 | 2.18 | -0.266 | 0.1 | 0.061 | 0.0988 | -0.493 | 0.33 | -0.621 | 1.34 |
| GCTTGTAGAACAAGGTTAAGAAAGACTAAGCTAA | -0.242 | 0.558 | -0.426 | 0.502 | -0.664 | 1.6 | 0.852 | 1.67 | 0.36 | 1.11 | 1.63 | 1.06 | -0.311 | -0.211 | 0.167 | 0.293 | -0.338 | 0.612 | -0.688 | 0.679 |
| ACCTACGGGTCAACGAGGTTATAGCACGCGTATA | 6.4 | 4.83 | 0.64 | 3.98 | 0.188 | 5.36 | 4.44 | 4.86 | 1.47 | 3.68 | 1.41 | 2.79 | 0.196 | 0.0693 | 3.53 | 5.22 | 3.27 | 5.3 | 0.837 | 4.05 |
| CCTATTAGTTGACCAAAAGGGCAACCGAAGCTCG | 0.908 | 0.905 | 0.816 | 1.02 | 0.763 | 1.5 | 0.545 | 1.52 | 0.286 | 1.18 | 0.681 | 1.22 | -0.0971 | 1.05 | 2.38 | 1.09 | 0.687 | 1.37 | 1.39 | 2.51 |
